For experiment [1], the target named is T1, Protein deacetylase HDAC6 (Homo sapiens) (UniProt Q9UBN7).
T1 sequence (whole entry): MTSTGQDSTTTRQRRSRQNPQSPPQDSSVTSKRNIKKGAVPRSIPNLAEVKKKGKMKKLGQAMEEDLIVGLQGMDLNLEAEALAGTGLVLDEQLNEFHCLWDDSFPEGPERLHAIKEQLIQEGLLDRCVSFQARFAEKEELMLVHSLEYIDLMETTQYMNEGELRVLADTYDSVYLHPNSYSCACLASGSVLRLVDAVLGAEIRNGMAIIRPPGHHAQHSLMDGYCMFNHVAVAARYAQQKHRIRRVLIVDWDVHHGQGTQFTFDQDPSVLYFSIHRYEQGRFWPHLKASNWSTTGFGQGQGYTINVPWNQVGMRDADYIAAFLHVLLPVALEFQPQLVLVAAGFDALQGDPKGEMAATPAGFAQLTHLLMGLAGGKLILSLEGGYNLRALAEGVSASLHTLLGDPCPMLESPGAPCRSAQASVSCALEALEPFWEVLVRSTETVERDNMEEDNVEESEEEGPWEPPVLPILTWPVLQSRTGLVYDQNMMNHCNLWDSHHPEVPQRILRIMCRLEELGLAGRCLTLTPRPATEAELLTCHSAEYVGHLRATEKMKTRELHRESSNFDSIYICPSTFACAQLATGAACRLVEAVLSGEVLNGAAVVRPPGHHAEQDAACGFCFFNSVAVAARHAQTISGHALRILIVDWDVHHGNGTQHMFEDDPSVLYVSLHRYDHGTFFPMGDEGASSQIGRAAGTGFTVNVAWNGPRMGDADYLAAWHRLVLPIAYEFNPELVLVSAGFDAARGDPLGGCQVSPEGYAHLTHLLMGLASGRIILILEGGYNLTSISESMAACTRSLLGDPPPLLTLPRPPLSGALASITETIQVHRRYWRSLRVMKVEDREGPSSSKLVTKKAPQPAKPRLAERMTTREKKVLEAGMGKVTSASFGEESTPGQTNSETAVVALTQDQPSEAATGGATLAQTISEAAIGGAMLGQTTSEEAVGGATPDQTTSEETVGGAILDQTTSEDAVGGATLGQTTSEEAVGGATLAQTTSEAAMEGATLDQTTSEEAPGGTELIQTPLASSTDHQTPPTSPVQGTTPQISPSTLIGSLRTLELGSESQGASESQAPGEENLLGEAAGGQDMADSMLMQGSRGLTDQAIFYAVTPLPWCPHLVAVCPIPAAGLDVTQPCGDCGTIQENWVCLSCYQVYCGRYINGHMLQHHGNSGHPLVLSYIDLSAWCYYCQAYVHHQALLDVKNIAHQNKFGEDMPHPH
Conditions: at 10 µM.

For experiment [2], the target named is Protein deacetylase HDAC6 (Homo sapiens) (UniProt Q9UBN7). Conditions: at 10 µM. This is another data set of the same source.

Out of some 5,600 compounds screened, about 390 (7%) showed an effect of 50% or more. Many of the other results were omitted from the sample, so strong results are more common in it than they were.

Data on 54 compounds can be found in ChEMBL document CHEMBL4808148, “HDAC6 screening dataset using tau-based substrate in an enzymatic assay yields selective inhibitors and activators” (2021).

`O=C(/C=C/c1cccnc1)NCCCCC1CCN(C(=O)c2ccccc2)CC1`: in experiment [1], the inhibition (in general, the drop in the measured response relative to a control, in per cent) came out at -0.26%.

As to `Cc1ccccc1/N=N/c1ccc(/N=N/c2c(O)ccc3ccccc23)c(C)c1`, the inhibition in experiment [1] came to 12%.

`CCC(CC)(NC(=O)C(C)C)C(=O)N[C@@H](CCCNC(=N)N)C(=O)NC1(C(=O)NC(c2ccc(F)cc2)c2ccc(F)cc2)CCCC1`: the inhibition in experiment [1] is 22%.

For `COc1cc(C[C@@H]2NCCc3cc(O)c(O)cc32)cc(OC)c1OC`, the inhibition in experiment [1] is 3.77%.

In the case of `Cc1cc(SCc2sc(-c3ccc(C(F)(F)F)cc3)nc2C)ccc1OCC(=O)O`, the inhibition in experiment [1] is 46.6%.

Regarding `CCN(CC)CCOC(=O)C1(c2ccc([N+](=O)[O-])cc2)CCCC1`, the inhibition in experiment [1] worked out at 17.3%.

With `Nc1nc(Nc2ccccc2)nc2c1ncn2[C@@H]1O[C@H](CO)[C@@H](O)[C@H]1O`, in experiment [1], the inhibition amounted to -2.75%.

As for `NCC(O)(CS(=O)(=O)O)c1ccc(Cl)cc1` (centres undefined), the inhibition in experiment [1] came out at -2.67%.

For the compound `N[C@@H]1CCN(O)C1=O`, the inhibition in experiment [1] came to 19.6%.

Regarding `COc1cc(C(=O)NC2CCN(C)CC2)c(F)cc1Nc1ncc2c(n1)N(C1CCCC1)CC(F)(F)C(=O)N2C`, the inhibition in experiment [1] worked out at 2.87%.

As to `CCCc1cc(C)[nH]c(=O)c1CNC(=O)c1cc(-c2ccc(N3CCN(C(C)C)CC3)nc2)cc2c1cnn2C(C)C`, the inhibition in experiment [1] is 8.48%.

In the case of `C[C@H](Nc1cc(-c2cnn(C)c2)cc(Nc2cnccn2)n1)c1ccc(F)cc1`, the inhibition in experiment [1] came out at 3.96%.

For `CCC/C=C1\OC(=O)C2=C1CCC=C2`, in experiment [1], the inhibition is 39.5%.

Take `O=C(O)C[C@H]1CC[C@H](c2ccc(NC(=O)c3nnc(Nc4ccc(F)c(F)c4)o3)cc2)CC1`: the inhibition in experiment [1] is 35.2%.

With `CC(C)C[C@H](N)C(=O)O`, in experiment [1], the inhibition was 5.48%.

As to `Cn1c(=O)c2c(ncn2CC(=O)Nc2ccc(-c3ccccc3)nn2)n(C)c1=O`, the inhibition in experiment [1] worked out at 41.8%.

Take `O=C(O)CCc1cc(I)c(Oc2ccc(O)cc2)c(I)c1`: the inhibition in experiment [1] is -9.91%.

Take `COc1ccc(C2C(=O)c3ccccc3C2=O)cc1`: the inhibition in experiment [1] was determined as 98.2%.

For `CCO[C@@H](Cc1ccc(OCCc2ccc(OS(C)(=O)=O)cc2)cc1)C(=O)O`, the inhibition in experiment [1] is -7.27%.

For the compound `C=C1NC[C@H](O)[C@@H](C(=O)O)N1`, the inhibition in experiment [1] was -0.94%.

As to `NS(=O)(=O)c1nn2cc(-c3ccccc3)nc2s1`, in experiment [1], the inhibition is 96.2%.

On to `COc1ccc(-n2c(C)c([N+](=O)[O-])c3ccc(O)cc32)cc1`, for which the inhibition in experiment [1] was found to be 12.7%.

Regarding `O=C1N=C(NCc2cccs2)S/C1=C\c1ccc2ncccc2c1`, the inhibition in experiment [1] is 68.2%.

Turning to `Cc1nc(Nc2ncc(C(=O)Nc3c(C)cccc3Cl)s2)cc(N2CCN(CCO)CC2)n1`, the inhibition in experiment [1] is 21.2%.

As for `N#C/C(=C\c1ccc(O)c(O)c1)C(=O)OCCc1cccs1`, in experiment [1], the inhibition came to 40.4%.

`Cn1c(=O)c2c(ncn2CCOC(=O)C(C)(C)Oc2ccc(Cl)cc2)n(C)c1=O`: in experiment [1], the inhibition was 23.6%.

As to `CC(=O)OC[C@H]1O[C@@H](n2ccc(=O)[nH]c2=O)[C@H](OC(C)=O)[C@@H]1OC(C)=O`, the inhibition in experiment [1] was determined as 41.6%.

Turning to `CC(C)=CCC/C(C)=C/CC/C(C)=C/CSc1ccccc1C(N)=O`, the inhibition in experiment [1] was -0.26%.

As for `CNc1cc2c(Nc3cccc(Br)c3)ncnc2cn1`, in experiment [1], the inhibition is 9.09%.

Take EUK 134, CHEMBL5308416: the inhibition in experiment [2] was 33.1%.

Regarding `N[C@@H](CCNCc1ccc(Cl)cc1)C(=O)N1CCCCC1`, the inhibition in experiment [1] is 0.96%.

With `O=C(Nc1cccc(Br)c1)c1cccc(S(=O)(=O)N2CCCCCC2)c1`, in experiment [1], the inhibition worked out at 12.5%.

Regarding `O=C1C[C@@H](c2ccc(O)cc2)Oc2cc(O)ccc21`, the inhibition in experiment [1] turned out to be -5.99%.

As to `CC(C(=O)O)c1ccc(N2Cc3ccccc3C2=O)cc1` (centres undefined), in experiment [1], the inhibition worked out at 94.7%.

As to `O=C(Nc1ccncc1)c1cc([N+](=O)[O-])ccc1Cl`, in experiment [1], the inhibition came out at 8.83%.

As for `CC(C)C[C@@H](C(=O)N[C@@H](Cc1ccc(OCc2ccccc2)cc1)C(=O)NC(C)(C)C)N(C)Cc1ccc(C(C)(C)C)cc1`, the inhibition in experiment [1] was 10.7%.

In the case of `CCN(CC)CCCN(c1ccccc1)C1Cc2ccccc2C1`, the inhibition in experiment [1] was 9.47%.

`COc1cc(N)cn[n+]1-c1ccccc1`: in experiment [1], the inhibition worked out at 15.3%.

Turning to `O=C(Nc1cnn2ccc(N3CCC[C@@H]3c3cc(F)ccc3F)nc12)N1CC[C@H](O)C1`, the inhibition in experiment [1] was 28.9%.

For the compound `CCCCN(CC)c1nc(C)nc2c1c(C)c(C)n2-c1c(C)cc(C)cc1C`, the inhibition in experiment [1] came out at 7.01%.

Turning to `CC[C@H](C)[C@H](N)C(=O)O`, the inhibition in experiment [1] was 9.28%.

Consider `Cc1ccc(-c2ccc(C)cn2)nc1`, for which, in experiment [1], the inhibition is 100%.

Take `CC1(C)C(/C=C/C=C/C=C/C=C2\N(CCCCS(=O)(=O)O)c3ccc4ccccc4c3C2(C)C)=[N+](CCCCS(=O)(=O)[O-])c2ccc3ccccc3c21`: the inhibition in experiment [1] is 21.1%.

For `Cc1cc(NCCO)nc(-c2ccc(Br)cc2)n1`, the inhibition in experiment [1] worked out at 85.2%.

Turning to `CCSc1ccc2c(c1)N(CCCN1CCN(C)CC1)c1ccccc1S2`, the inhibition in experiment [1] came out at 70.4%.

On to `CCN(c1cc(C#CCN2CCOCC2)cc(C(=O)NCc2c(C)cc(C)[nH]c2=O)c1C)[C@H]1CC[C@H](N(C)CCOC)CC1`, for which the inhibition in experiment [1] was determined as -8.25%.

In the case of `COc1cc2nc(C3CC3)nc(N3CCN(c4ccccc4OC)CC3)c2cc1OC`, in experiment [1], the inhibition was determined as 89.3%.

As for `CC(C)C[C@H](NC(=O)[C@@H](COC(C)(C)C)NC(=O)[C@H](Cc1ccc(O)cc1)NC(=O)[C@H](CO)NC(=O)[C@H](Cc1c[nH]c2ccccc12)NC(=O)[C@H](Cc1cnc[nH]1)NC(=O)[C@@H]1CCC(=O)N1)C(=O)N[C@@H](CCCNC(=N)N)C(=O)N1CCC[C@H]1C(=O)NNC(N)=O`, the inhibition in experiment [1] was 7.12%.

`O=C(C1CC1)N1CC[C@@H](Cc2n[nH]c(=O)n2-c2ccc(-c3ccc4occc4c3)cc2)C1`: in experiment [1], the inhibition came out at 39.2%.

Consider `O=C(/C=C/c1ccccc1)NCCO`, for which the inhibition in experiment [1] was determined as 81.5%.

Consider `Cc1cc(Cl)ccc1OCCCC(=O)NO`, for which the inhibition in experiment [1] stood at 98.5%.

Turning to `O=C(O)c1cc(=O)c2ccccc2o1`, the inhibition in experiment [1] came out at -1.55%.

With `c1coc(-c2nnc3sc(C4CCCCC4)nn23)c1`, in experiment [1], the inhibition turned out to be -6.78%.

For the compound `NC(=O)c1ccc([N+](=O)[O-])cc1Cl`, the inhibition in experiment [1] stood at 8.11%.
